What all share (experiment): NCI-60 one-dose screen, 48 h (100 = growth as untreated, 0 = no growth, -100 = all killed)
What all share (conditions): 10 µM unless noted

In assay [1] the test system is SR leukemia.
Assay [2] deals with RPMI-8226 leukemia.
In assay [3] the test system is OVCAR-8 ovarian.
The test system of assay [4] is OVCAR-5 ovarian.
In assay [5] the test system is OVCAR-4 ovarian.
Assay [6] has as its system SK-OV-3 ovarian.
In assay [7] the test system is IGROV1 ovarian.
For assay [8], the system named is OVCAR-3 ovarian.
For assay [9], the system named is HS 578T breast.
Assay [10] has as its system NCI/ADR-RES ovarian.

Each structure is given as a SMILES string. This is part of a sample that, as a whole, favours compounds with a hit. Of some 83,000 tested, about 20% had one in any assay.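 Single-dose data. Exposure time 48 hours. Values below 10 considered active.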 Active and inactive are the calls of the source.

In the case of `CCOC(=O)c1cccc(NC2=C(Cl)C(=O)C(C)=C(C)C2=O)c1`, the growth was 27.7% (inactive) in assay [1]; 26.8% (inactive) in [2]; 98.8% (inactive) in [3]; 105% (inactive) in assay [4]; -4.17% (active) in assay [5]; 107% (inactive) in assay [6]. Also, the growth in [7] was 32.2% (inactive); in assay [8] it was 99.8% (inactive); in [9], 95.9% (inactive); in assay [10], 102% (inactive).
For the molecule `COc1cc(-c2nc(-c3ccccc3)[nH]c2-c2ccnc(NCCCNS(=O)(=O)c3ccc(C)cc3)n2)ccc1F`, the growth in [1] was 89.4% (inactive); in assay [2] it was 54% (inactive); in assay [3], 83.8% (inactive); in assay [4] it was 119% (inactive); in [5], 108% (inactive); in assay [6], 148% (inactive). The growth in [7] was 95.2% (inactive); in assay [8] it was 119% (inactive); in assay [9] it was 107% (inactive); in assay [10], 89.8% (inactive).
Regarding `C(=N\Nc1nc(N/N=C/c2ccc3c(c2)OCO3)nc(N2CCCCC2)n1)/c1ccc2c(c1)OCO2`, the growth in assay [1] was 0.113% (active); in assay [2] it was 56.2% (inactive); in [3], 90.1% (inactive); in [4], 118% (inactive); in [5], 110% (inactive); in [6], 140% (inactive). The growth was 76.9% (inactive) in [7], 105% (inactive) in assay [8], 104% (inactive) in [9] and 85.5% (inactive) in [10].
In the case of `C#CCN(C)CCCOc1ccc(NC(=O)CCCCCCCCC(=O)NO)cc1Cl`, the growth in assay [1] was 32.7% (inactive); in assay [2], 40.2% (inactive); in [3] it was 53.4% (inactive); in assay [4], 68.8% (inactive); in assay [5] it was 74.3% (inactive); in assay [6], 84.8% (inactive). In addition, the growth in assay [7] was 71.5% (inactive); in [8], 73.7% (inactive); in [9], 70.3% (inactive); in assay [10], 82.7% (inactive).
Regarding `NC1C2CCC1CN(c1cnc(C(=O)Nc3cc(F)cc4cccnc34)cn1)C2` (stereo not given), the growth in assay [1] was 5.29% (active); in assay [2], 57% (inactive); in [3], 86% (inactive); in assay [4], 66.7% (inactive); in [5] it was 18.5% (inactive); in assay [6], 97.1% (inactive). Besides, the growth was 16.3% (inactive) in assay [7], 46.3% (inactive) in assay [8], 68.8% (inactive) in assay [9] and 79.4% (inactive) in [10].
Turning to `COc1ccc2[nH]cc(/C=N/Nc3ccnc4cc(Cl)ccc34)c2c1`, the growth is -27.1% (active) in [1]; -62.8% (active) in assay [2]; -70% (active) in assay [3]; -100% (active) in assay [4]; -100% (active) in assay [5]; -95.6% (active) in [6]. Besides, the growth in assay [7] was -94.6% (active); in assay [8], -82.1% (active); in [9], -49.6% (active); in assay [10] it was -60.4% (active).
Take `Cc1ccc2c(n1)C(=O)C(Cl)=C(Nc1cccc(C)c1C)C2=O`: the growth in assay [1] is 6.7% (active); in assay [2], -12.7% (active); in assay [3], -3.5% (active); in assay [4], -29% (active); in [5] it was -97.6% (active); in [6], 117% (inactive). In addition, the growth was -58.4% (active) in assay [7], -97.8% (active) in assay [8], -13% (active) in assay [9] and -5.45% (active) in [10].
For `COc1cc(NC(=O)Nc2cccc(-c3cc(=O)c4c(OC)c(OC)c(OC)cc4o3)c2)cc(OC)c1OC`, the growth in [1] is 54.5% (inactive); in [2], 31.4% (inactive); in [3] it was 38.4% (inactive); in [4], 79.5% (inactive); in assay [5] it was 65.5% (inactive); in assay [6], 111% (inactive). The growth in assay [7] is 34.5% (inactive); in [8] it was 40.1% (inactive); in assay [9], 17.1% (inactive); in assay [10], 82.4% (inactive).
Consider `O=C(NNc1nc2cc(F)cc(F)c2n2cccc12)c1cccnn1`, for which the growth is 14.8% (inactive) in assay [1]; 11.8% (inactive) in assay [2]; 19% (inactive) in assay [3]; 46.3% (inactive) in assay [4]; 4.96% (active) in assay [5]; -1.52% (active) in [6]. For the same molecule, the growth is 13.5% (inactive) in [7], 14% (inactive) in assay [8], 32% (inactive) in assay [9] and 0.935% (active) in [10].
As for `CCOC(=O)c1cccc(NC2=C(Cl)C(=O)c3nc(C)ccc3C2=O)c1`, the growth was 37.1% (inactive) in assay [1]; 53.3% (inactive) in [2]; 97.8% (inactive) in assay [3]; 104% (inactive) in assay [4]; 53.7% (inactive) in [5]; 98% (inactive) in assay [6]. Besides, the growth was 17.3% (inactive) in assay [7], 46.1% (inactive) in assay [8], 111% (inactive) in assay [9] and 94.6% (inactive) in [10].
Regarding `CN(C)S(=O)(=O)c1ccc(-c2nc(C(Cl)Cl)nc3cc(-c4ccccc4)nn23)cc1`, the growth in assay [1] is 36.2% (inactive); in [2] it was 86.8% (inactive); in assay [3], 60.7% (inactive); in assay [4] it was 90% (inactive); in assay [5], 90.5% (inactive); in assay [6], 92.2% (inactive). Further, the growth is 66% (inactive) in [7], 93.5% (inactive) in assay [8], 109% (inactive) in assay [9] and 69.5% (inactive) in assay [10].
As to `CCCCCC[n+]1ccc(SCC(=O)n2ccc3ccccc32)c2ccccc21`, the growth in [1] was 56.6% (inactive); in assay [2], 49.6% (inactive); in assay [3], 92.1% (inactive); in assay [4], 98.4% (inactive); in assay [5], 58.6% (inactive); in assay [6], 89.9% (inactive). The growth in assay [7] was 74.1% (inactive); in assay [8], 84.7% (inactive); in assay [9], 97.6% (inactive); in [10] it was 103% (inactive).
With `CCC(=C(c1ccc(OCCN(C)C)cc1)c1ccc(OCCN(C)C)cc1)c1ccc(Cl)cc1`, the growth in [1] was -43% (active); in assay [2], -43.8% (active); in assay [3], -21.5% (active); in [4], -48.7% (active); in assay [5] it was -20.1% (active); in [6] it was 95.5% (inactive). Also, the growth is -76.8% (active) in assay [7], -34.8% (active) in assay [8], -36.1% (active) in assay [9] and -25.7% (active) in [10].

Source of the values: PubChem BioAssay (NCI).
